According to PubChem BioAssay AID1159580 (chemical genetic matrix, 2015):
The whole screen tested about 5,500 compounds, of which about 2,000 (36%) were called active. Another 18% or so got no clear call; they are omitted. Cut-off read from the data, not from the text of the source: active = normalized growth mostly below about 0.91 (no sharp cut-off); inconclusive = no clear call, values can overlap the other calls; inactive = mostly above about 0.92. The list shows a part of the results.

Assay: chemical genetic growth profiling, strain panel (AID 1159580);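 note: tested at 20 µM; growth read once vehicle control cultures reached saturation at 30 °C; 1 = growth at the plate median or of vehicle wells; lower values mean less growth of the strain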
Conditions: S. cerevisiae deletion strains, growth OD

Measured: normalized growth

CNc1ncnc2c1ncn2[C@H]1C[C@H](OP(=O)(O)O)[C@@H](COP(=O)(O)O)O1
inactive: locus YAL040C, strain CLN3, stronger effect = lower value 0.995 | locus YCL061C, strain MRC1 (second series), stronger effect = lower value 1.01 | locus YDR363W, strain ESC2, stronger effect = lower value 1 | locus YER002W, strain NOP16, stronger effect = lower value 0.983 | locus YGR229C, strain SMI1, stronger effect = lower value 1.02 | locus YJR075W, strain HOC1, stronger effect = lower value 1.01 | locus YNL175C, strain NOP13, stronger effect = lower value 0.996 | locus YNL197C, strain WHI3, stronger effect = lower value 1 | locus YNL224C, strain SQS1, stronger effect = lower value 1 | locus YNL322C, strain KRE1, stronger effect = lower value 1.01 | locus YOR083W, strain WHI5 (second series), stronger effect = lower value 1.01 | locus YPL055C, strain LGE1, stronger effect = lower value 1.01 | locus YPL241C, strain CIN2, stronger effect = lower value 1
